# Test results published in PubChem BioAssay (EPA / NIEHS).
# Results filed as inconclusive are left out. Activity calls are given as the source filed them. The calls were made as follows: active = hit-call score of the fitted dose curve at least 0.9, where 1 is the maximum; inconclusive = response in the unintended direction; inactive = score below 0.9.
# Columns and labels:
# [1] = biological target: human Opioid Receptor Mu (Opiate Mu), OPRM1 (gene 4988) (UniProt P35372); assay: NVS_GPCR_hOpiate_mu: NovaScreen (NVS) G Protein-Coupled Receptor Assay for human Opioid Receptor Mu (Opiate Mu) (AID 2283290);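 also: hits lower bound tracer signal versus DMSO meaning displacement of the ligand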
# Sequence of human Opioid Receptor Mu (Opiate Mu), OPRM1 (gene 4988) (P35372 whole entry, looked up): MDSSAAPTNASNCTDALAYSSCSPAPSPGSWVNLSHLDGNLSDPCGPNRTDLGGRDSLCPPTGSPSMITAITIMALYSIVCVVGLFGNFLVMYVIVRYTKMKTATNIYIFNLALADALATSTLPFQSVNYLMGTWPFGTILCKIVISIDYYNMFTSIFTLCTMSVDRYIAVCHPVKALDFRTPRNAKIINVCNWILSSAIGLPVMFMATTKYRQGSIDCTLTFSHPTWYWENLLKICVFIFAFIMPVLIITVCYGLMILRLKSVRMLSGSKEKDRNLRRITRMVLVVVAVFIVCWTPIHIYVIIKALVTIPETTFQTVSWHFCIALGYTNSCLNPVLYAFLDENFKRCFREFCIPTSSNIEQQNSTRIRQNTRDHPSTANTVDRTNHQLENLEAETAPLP
# Procedure, shortened: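 Radioligand displacement binding on membranes from CHO cells expressing the receptor, 2.5 h after dosing, filter-based scintillation counting; loss of signal vs DMSO baseline. Screened in duplicate at 25 uM, actives then run in concentration series.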
# [2] = biological target: rat Serotonin, 5-Hydroxytryptamine Receptor 1 (5HT1), Non-Selective Binding, Htr1a (gene 24473) (UniProt P19327); assay: NVS_GPCR_r5HT1_NonSelective: NovaScreen (NVS) G Protein-Coupled Receptor Assay for rat Serotonin, 5-Hydroxytryptamine Receptor 1 (5HT1), Non-Selective Binding (AID 2283286)
# Sequence of rat Serotonin, 5-Hydroxytryptamine Receptor 1 (5HT1), Non-Selective Binding, Htr1a (gene 24473) (P19327 whole entry, looked up): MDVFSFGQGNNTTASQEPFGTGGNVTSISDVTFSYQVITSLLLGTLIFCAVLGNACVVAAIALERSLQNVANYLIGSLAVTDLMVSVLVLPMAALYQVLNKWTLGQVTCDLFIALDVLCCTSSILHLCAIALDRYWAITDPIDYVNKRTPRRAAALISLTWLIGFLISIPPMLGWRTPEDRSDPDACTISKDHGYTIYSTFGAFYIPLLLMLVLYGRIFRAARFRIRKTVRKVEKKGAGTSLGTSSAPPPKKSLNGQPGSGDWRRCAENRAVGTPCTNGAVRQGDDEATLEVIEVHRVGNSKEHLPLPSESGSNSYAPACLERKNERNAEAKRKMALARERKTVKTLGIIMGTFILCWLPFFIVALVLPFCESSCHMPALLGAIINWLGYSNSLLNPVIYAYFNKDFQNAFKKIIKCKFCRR
# Procedure, shortened: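 Binding of a radioligand to rat cortex membranes is read by filtration and scintillation counting after 1 h. Compounds were screened at 25 uM in duplicate. Actives were then titrated to a top of 50 uM. DMSO is the baseline.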
# [3] = test system: 5-hydroxytryptamine receptor 2C (pig); assay: NVS_GPCR_p5HT2C: NovaScreen (NVS) G Protein-Coupled Receptor Assay for pig Serotonin, 5-Hydroxytryptamine Receptor 2C (5HT2C) (AID 2283288)
# Procedure, shortened: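 Radioligand displacement on membranes from pig choroid plexus, detected by filter scintillation counting after 1 h. Tested first at a single 25 uM in duplicate, then in concentration-response for actives; DMSO served as baseline.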
# [4] = biological target: Metabotropic glutamate receptor 1 (Rattus norvegicus) (UniProt P23385); assay: NVS_GPCR_rmMGluR1: NovaScreen (NVS) G Protein-Coupled Receptor Assay for rat Glutamate Metabotropic Receptor 1 (MGluR1) (AID 2283305)
# Sequence of Metabotropic glutamate receptor 1 (Rattus norvegicus) (P23385 whole entry, looked up): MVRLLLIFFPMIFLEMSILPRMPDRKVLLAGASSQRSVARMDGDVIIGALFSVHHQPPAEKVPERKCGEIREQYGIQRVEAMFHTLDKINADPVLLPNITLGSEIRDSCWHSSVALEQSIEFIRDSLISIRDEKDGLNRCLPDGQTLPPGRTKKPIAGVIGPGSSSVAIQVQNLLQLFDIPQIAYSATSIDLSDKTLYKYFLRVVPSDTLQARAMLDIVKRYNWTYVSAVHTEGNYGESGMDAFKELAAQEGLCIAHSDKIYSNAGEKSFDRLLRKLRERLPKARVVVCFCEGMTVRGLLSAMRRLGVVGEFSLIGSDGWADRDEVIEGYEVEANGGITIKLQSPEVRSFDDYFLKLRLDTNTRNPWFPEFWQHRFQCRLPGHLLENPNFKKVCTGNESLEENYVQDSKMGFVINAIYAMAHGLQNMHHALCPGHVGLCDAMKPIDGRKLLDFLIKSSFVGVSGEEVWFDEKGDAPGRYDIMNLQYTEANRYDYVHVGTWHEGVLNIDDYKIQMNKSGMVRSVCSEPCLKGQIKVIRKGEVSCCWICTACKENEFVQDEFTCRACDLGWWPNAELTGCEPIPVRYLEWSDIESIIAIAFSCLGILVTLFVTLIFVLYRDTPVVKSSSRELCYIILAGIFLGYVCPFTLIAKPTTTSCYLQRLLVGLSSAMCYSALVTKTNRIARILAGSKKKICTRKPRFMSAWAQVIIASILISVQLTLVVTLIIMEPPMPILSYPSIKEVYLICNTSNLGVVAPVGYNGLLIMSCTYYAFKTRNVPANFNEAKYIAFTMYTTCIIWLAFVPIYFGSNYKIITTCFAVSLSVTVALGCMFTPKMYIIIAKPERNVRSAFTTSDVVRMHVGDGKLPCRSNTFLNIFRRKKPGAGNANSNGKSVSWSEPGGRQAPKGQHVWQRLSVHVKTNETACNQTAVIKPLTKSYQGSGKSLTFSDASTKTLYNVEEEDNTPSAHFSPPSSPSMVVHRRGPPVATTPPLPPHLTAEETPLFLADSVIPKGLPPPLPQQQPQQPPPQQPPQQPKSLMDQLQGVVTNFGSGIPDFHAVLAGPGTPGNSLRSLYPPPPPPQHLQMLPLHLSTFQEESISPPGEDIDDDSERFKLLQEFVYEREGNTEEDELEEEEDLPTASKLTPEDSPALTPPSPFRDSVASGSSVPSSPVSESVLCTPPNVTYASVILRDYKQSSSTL
# Procedure, shortened: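 Binding to native receptor from rat cerebellum extract, measured as displacement of a radioligand (scintillation counting, filter separation) after 1 hour. Compounds tested at 25 uM in duplicate, then titrated to a 50 uM maximum.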
# [5] = biological target: rat Neurokinin-1 Receptor (NK1), Tacr1 (gene 24807) (UniProt P14600); assay: NVS_GPCR_rNK1: NovaScreen (NVS) G Protein-Coupled Receptor Assay for rat Neurokinin-1 Receptor (NK1) (AID 2283309)
# Sequence of rat Neurokinin-1 Receptor (NK1), Tacr1 (gene 24807) (P14600 whole entry, looked up): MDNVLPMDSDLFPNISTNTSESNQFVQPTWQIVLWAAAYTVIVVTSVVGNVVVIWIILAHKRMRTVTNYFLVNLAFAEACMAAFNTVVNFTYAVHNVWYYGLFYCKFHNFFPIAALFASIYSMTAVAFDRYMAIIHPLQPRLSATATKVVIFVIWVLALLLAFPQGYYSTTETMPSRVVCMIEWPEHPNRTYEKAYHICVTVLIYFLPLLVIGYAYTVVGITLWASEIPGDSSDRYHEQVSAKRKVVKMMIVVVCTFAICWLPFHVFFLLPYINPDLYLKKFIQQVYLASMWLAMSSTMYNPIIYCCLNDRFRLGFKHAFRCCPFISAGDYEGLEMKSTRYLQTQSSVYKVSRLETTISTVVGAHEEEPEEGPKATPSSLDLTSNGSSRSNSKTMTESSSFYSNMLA
# Procedure, shortened: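 Competitive radioligand binding to NK1 in rat submaxillary membranes, 1 h incubation, filtration and scintillation read-out. Compounds first screened at 25 uM in duplicate, then concentration-response for actives; signal loss relative to DMSO.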
# [6] = biological target: mouse Cholecystokinin, CCK1 Receptor (CCKA), Cckar (gene 12425) (UniProt O08786); assay: NVS_GPCR_mCCKAPeripheral: NovaScreen (NVS) G Protein-Coupled Receptor Assay for mouse Cholecystokinin, CCK1 Receptor (CCKA) (AID 2283285)
# Sequence of mouse Cholecystokinin, CCK1 Receptor (CCKA), Cckar (gene 12425) (O08786 whole entry, looked up): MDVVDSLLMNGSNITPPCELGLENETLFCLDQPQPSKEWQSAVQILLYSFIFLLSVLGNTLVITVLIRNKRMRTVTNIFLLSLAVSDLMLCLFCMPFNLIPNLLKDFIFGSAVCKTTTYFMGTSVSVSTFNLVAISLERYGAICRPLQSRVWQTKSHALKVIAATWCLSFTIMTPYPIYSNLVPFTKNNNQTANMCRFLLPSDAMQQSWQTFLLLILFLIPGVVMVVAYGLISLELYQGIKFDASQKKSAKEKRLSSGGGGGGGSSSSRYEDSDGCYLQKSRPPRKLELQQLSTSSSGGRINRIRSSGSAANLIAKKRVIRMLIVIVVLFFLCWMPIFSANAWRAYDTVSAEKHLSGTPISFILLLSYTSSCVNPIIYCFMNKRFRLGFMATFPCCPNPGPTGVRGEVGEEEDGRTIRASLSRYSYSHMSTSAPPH
# Procedure, shortened: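 Chemicals were first screened in duplicate at 25 uM, with those meeting threshold (e.g., 30% inhibition) retested in singleton concentration series to 50 uM maximum. Binding of radioligand to mouse pancreatic membranes was read after 2 h by filtration and scintillation counting.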
# [7] = test system: rabbit Platelet Activating Factor Receptor (PAF), gene 100354046; assay: NVS_GPCR_rabPAF: NovaScreen (NVS) G Protein-Coupled Receptor Assay for rabbit Platelet Activating Factor Receptor (PAF) (AID 2283287)
# Procedure, shortened: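 Rabbit platelet membrane preparation; radioligand displacement read by filter-based scintillation counting 1 h after dosing, loss of signal versus DMSO. Primary screen in duplicate at 25 uM, actives followed up in concentration series.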
# [8] = biological target: human Orphanin, Opioid Related Nociceptin Receptor 1 (ORL1), OPRL1 (gene 4987) (UniProt P41146); assay: NVS_GPCR_hORL1: NovaScreen (NVS) G Protein-Coupled Receptor Assay for human Orphanin, Opioid Related Nociceptin Receptor 1 (ORL1) (AID 2283283)
# Sequence of human Orphanin, Opioid Related Nociceptin Receptor 1 (ORL1), OPRL1 (gene 4987) (P41146 whole entry, looked up): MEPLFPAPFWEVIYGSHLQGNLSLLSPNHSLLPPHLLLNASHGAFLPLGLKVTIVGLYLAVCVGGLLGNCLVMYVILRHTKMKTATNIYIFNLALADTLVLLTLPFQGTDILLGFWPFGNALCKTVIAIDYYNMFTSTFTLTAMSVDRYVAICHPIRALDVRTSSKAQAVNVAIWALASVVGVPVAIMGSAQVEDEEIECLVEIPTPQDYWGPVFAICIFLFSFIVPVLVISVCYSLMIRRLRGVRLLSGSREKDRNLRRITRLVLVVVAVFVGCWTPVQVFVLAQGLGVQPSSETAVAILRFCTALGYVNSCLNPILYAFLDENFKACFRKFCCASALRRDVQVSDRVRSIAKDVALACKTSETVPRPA
# Procedure, shortened: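 Cell-free binding using HEK293-derived receptor protein: radioligand displacement measured by filter scintillation 1 hour after dosing. Primary testing at 25 uM in duplicate, followed by singleton concentration series up to 50 uM; DMSO served as negative control.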
# [9] = biological target: guinea pig Serotonin, 5-Hydroxytryptamine Receptor 4 (5HT4), HTR4 (gene 100135548) (UniProt O70528); assay: NVS_GPCR_g5HT4: NovaScreen (NVS) G Protein-Coupled Receptor Assay for guinea pig Serotonin, 5-Hydroxytryptamine Receptor 4 (5HT4) (AID 2283294)
# Sequence of guinea pig Serotonin, 5-Hydroxytryptamine Receptor 4 (5HT4), HTR4 (gene 100135548) (O70528 whole entry, looked up): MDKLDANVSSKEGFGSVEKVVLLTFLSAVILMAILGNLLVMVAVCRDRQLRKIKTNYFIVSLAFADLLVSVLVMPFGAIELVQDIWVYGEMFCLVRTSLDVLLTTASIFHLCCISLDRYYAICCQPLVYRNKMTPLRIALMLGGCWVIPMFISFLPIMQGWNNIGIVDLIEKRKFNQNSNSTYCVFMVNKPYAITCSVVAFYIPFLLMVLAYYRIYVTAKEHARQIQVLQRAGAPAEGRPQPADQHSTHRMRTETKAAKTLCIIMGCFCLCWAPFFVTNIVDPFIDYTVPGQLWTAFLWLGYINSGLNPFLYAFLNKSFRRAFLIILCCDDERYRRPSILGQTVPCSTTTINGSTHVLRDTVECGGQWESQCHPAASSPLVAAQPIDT
# Procedure, shortened: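 Compounds first screened in duplicate at 25 uM, actives followed up in concentration series. Binding measured as displacement of specific radioligand from guinea pig striatal membranes, 1 h, filter-based scintillation read-out versus DMSO baseline.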
# Adra2b (gene 24174) = Adra2b (gene 24174) (UniProt P19328); assay: NVS_GPCR_rmAdra2B: NovaScreen (NVS) G Protein-Coupled Receptor Assay for hybird cells Adrenergic, Alpha 2B Receptor (Adra2B) (AID 2283306)
# Sequence of Adra2b (gene 24174) (P19328 whole entry, looked up): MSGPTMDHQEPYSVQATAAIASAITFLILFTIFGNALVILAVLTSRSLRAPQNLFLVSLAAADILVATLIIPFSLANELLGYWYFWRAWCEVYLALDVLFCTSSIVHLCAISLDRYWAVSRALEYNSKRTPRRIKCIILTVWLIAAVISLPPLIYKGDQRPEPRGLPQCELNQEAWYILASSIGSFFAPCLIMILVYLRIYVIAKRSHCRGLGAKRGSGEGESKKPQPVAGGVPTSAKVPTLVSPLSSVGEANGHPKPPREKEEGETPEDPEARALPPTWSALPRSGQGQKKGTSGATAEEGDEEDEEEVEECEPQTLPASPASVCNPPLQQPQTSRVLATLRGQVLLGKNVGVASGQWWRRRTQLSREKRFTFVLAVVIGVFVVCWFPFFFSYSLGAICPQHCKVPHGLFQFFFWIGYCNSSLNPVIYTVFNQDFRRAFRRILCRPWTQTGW
# Procedure, shortened: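 Compounds screened first at 25 uM in duplicate, with actives followed up in concentration-response; specific radioligand displacement from hybrid neuroglioma/blastoma cell membrane preparations measured by filter scintillation counting after 1 h, normalized to DMSO.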
# [10] = biological target: rat Adrenergic, Alpha 1, Non-selective Receptor (Adra1), Adra1a (gene 29412) (UniProt P43140); assay: NVS_GPCR_rAdra1_NonSelective: NovaScreen (NVS) G Protein-Coupled Receptor Assay for rat Adrenergic, Alpha 1, Non-selective Receptor (Adra1) (AID 2283289)
# Sequence of rat Adrenergic, Alpha 1, Non-selective Receptor (Adra1), Adra1a (gene 29412) (P43140 whole entry, looked up): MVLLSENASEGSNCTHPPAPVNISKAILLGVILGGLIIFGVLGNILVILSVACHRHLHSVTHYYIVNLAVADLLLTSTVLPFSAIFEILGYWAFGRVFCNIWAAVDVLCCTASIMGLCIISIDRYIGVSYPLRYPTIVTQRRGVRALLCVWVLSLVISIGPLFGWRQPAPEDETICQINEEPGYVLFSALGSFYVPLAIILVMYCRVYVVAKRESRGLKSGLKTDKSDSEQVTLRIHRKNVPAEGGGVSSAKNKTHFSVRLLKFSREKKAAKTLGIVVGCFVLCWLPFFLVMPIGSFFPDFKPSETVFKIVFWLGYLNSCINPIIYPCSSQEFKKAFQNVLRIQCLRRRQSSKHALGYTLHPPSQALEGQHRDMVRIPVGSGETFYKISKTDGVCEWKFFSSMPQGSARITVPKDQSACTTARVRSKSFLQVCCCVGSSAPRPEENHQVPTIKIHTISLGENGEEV
# Procedure, shortened: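 Chemicals first screened in duplicate at 25 uM, then actives tested in concentration series up to 50 uM. Binding measured as displacement of radioligand from rat forebrain membrane receptors, 1 h, filtration with scintillation readout; DMSO baseline.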
# [11] = test system: rat Adrenergic, Alpha 1B Receptor (Adra1B), gene 24173; assay: NVS_GPCR_rAdra1B: NovaScreen (NVS) G Protein-Coupled Receptor Assay for rat Adrenergic, Alpha 1B Receptor (Adra1B) (AID 2283297)
# Procedure, shortened: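 Filter-binding radioligand competition on membranes from rat liver, read after 1 h by scintillation counting. Single-concentration duplicate screen at 25 uM, followed by concentration-response on actives, normalised to DMSO.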
# [12] = test system: guinea pig Atrionatriuretic Peptide Receptor A (ANPA), gene 100135578; assay: NVS_GPCR_gANPA: NovaScreen (NVS) G Protein-Coupled Receptor Assay for guinea pig Atrionatriuretic Peptide Receptor A (ANPA) (AID 2283291)
# Procedure, shortened: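 Displacement of specific radioligand from guinea pig cerebellum membranes was read by scintillation after 1 h. A duplicate single-point screen at 25 uM was followed by a concentration series up to 50 uM, analysed relative to DMSO.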
structure (smiles),measurement,setting,value
O=C(O)C(F)(F)C(F)(F)C(F)(F)C(F)(F)C(F)(F)C(F)(F)C(F)(F)C(F)(F)C(F)(F)F,AC50,[1],25 µM (active)
CCC(C)(CC)c1cc(NC(=O)c2c(OC)cccc2OC)on1,outcome,[2],inactive
CCOP(=S)(OCC)SCSC(C)(C)C,outcome,[3],inactive
CCC(=O)O[C@H]1CC[C@H]2[C@@H]3CCC4=CC(=O)CC[C@]4(C)[C@H]3CC[C@]12C,outcome,[4],inactive
CCSC(=O)N(CC)C1CCCCC1,AC50,[5],40.1 µM (active)
CC(C)(O)C(=O)Nc1ccc([N+](=O)[O-])c(C(F)(F)F)c1,AC50,[3],19.2 µM (active)
Oc1ccc(Cl)cc1Cl,outcome,[3],inactive
CCOC(=O)C(O)(c1ccc(Cl)cc1)c1ccc(Cl)cc1,AC50,[6],11.7 µM (active)
same,AC50,[7],7.46 µM (active)
CCCCCCCCCC[N+](C)(C)CCCCCCCCCC,AC50,[8],7.48 µM (active)
same,AC50,[6],6.6 µM (active)
same,AC50,[7],7.2 µM (active)
same,AC50,[3],21.1 µM (active)
same,AC50,[1],4.3 µM (active)
same,AC50,[9],21.9 µM (active)
same,AC50,[4],17.6 µM (active)
same,outcome,Adra2b (gene 24174),inactive
same,outcome,[5],inactive
Oc1ccc(C(c2ccc(O)cc2)(C(F)(F)F)C(F)(F)F)cc1,AC50,[8],25 µM (active)
same,AC50,[3],1.39 µM (active)
same,AC50,[10],38.1 µM (active)
same,AC50,[1],4.93 µM (active)
same,AC50,[9],11.7 µM (active)
same,AC50,[11],41.2 µM (active)
Cc1ccccc1[N+](=O)[O-],outcome,[2],inactive
CCC(C)(c1ccc(O)cc1)c1ccc(O)cc1,AC50,[3],16.9 µM (active)
same,AC50,[1],9.36 µM (active)
same,AC50,[9],16.5 µM (active)
Cc1cc(O)ccc1Cl,AC50,[3],9.65 µM (active)
ClC1=C(Cl)[C@]2(Cl)[C@@H]3[C@H]4C[C@H]([C@@H]5O[C@H]45)[C@@H]3[C@@]1(Cl)C2(Cl)Cl,outcome,[12],inactive
Clc1ccc(C(c2ccccc2Cl)C(Cl)(Cl)Cl)cc1 (stereo unspecified),outcome,[1],inactive
